HT1080 IDH1KD tx: HT-1080 IDH1 knockdown cell toxicity (counter line); HT-1080 IDH1 knockdown viability, ATP luminescence, 48 h; Potency, µM (top dose mostly 46.1 µM), inactives show at the highest dose activity, negative = toxicity, usual class: cytotoxic; actives 2% (n = 360,000);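 further: 0% = DMSO wells and -100% = cell-free medium wells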
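In this qHTS, HT-1080 cells depleted of IDH1 are exposed for 48 h at 37 °C to compound titrations. Toxicity is scored from CellTiter-Glo luminescence, with DMSO as full viability and medium alone as none.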
KB-3-1 cytotox: kills parental KB-3-1 adenocarcinoma cells | KB-3-1 viability, CellTiter-Glo ATP luminescence, 72 h | Potency, µM (doses to about 46.1 µM), hits mostly cytotoxic | actives 1.4% (n = 400,000); further: on the % scale 0 is the no-effect control and ±100 the full control effect; nearly all actives have a fitted effect of over 60% in size
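72 h, 37 °C compound treatment of KB-3-1 parental cells; CellTiter-Glo added, 10 min, luminescence read. Data corrected against DMSO-only plates and normalized before curve fitting.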
SW480 rerep: induces DNA re-replication in SW480 colon adenocarcinoma cells; SW480 DNA re-replication, Hoechst DNA content imaging, 48 h; Potency, µM (top dose mostly 46.1 µM), for the others: at the top dose re-replication activation, hits mostly activators; actives 1.8% (n = 340,000); AID 624297; further: % of control where 0% means no effect; nearly all actives have a fitted effect of over 55% in size
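Readout is total intensity of Hoechst-stained nuclei, excited at 405 nm and collected at 500-530 nm. Compound treatment lasted 48 hr at 37 C in 5% CO2 before staining.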
HT1080NT lethal: kills 2HG-producing HT-1080-NT fibrosarcoma cells; HT-1080-NT fibrosarcoma viability, CellTiter-Glo ATP luminescence, 48 h; Potency, µM (titrated, usually from 46.1 µM), inactives show top-dose activity, negative = less viability, most hits filed as cytotoxic; actives 1.6% (n = 360,000); AID 686970;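 further: NT is the 2HG producing partner of a matched IDH1 knockdown line; 0% = DMSO-treated cells and -100% = media-only wells without cells; nearly all actives have a fitted effect of over 55% in size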
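HT-1080-NT fibrosarcoma cells (2HG-overproducing), 750 cells/well in RPMI with 5% FBS, dosed after 2 h and incubated 48 h at 37C. CellTiter-Glo luminescence normalized to DMSO and no-cell wells; concentration-response curves fitted and classed.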
MCF10A rereplic: inducers of DNA re-replication in MCF 10A breast cells. MCF 10A DNA re-replication, Hoechst nuclear intensity, 48 h. Potency, µM (top dose mostly 46.1 µM), for inactives: at the top dose activity, positive = re-replication, actives largely listed as activators. actives 2.9% (n = 350,000). AID 624296; further: % of control where 0% means no effect; nearly all actives have a fitted effect of over 50% in size
KB-V1 cytotox: kills drug-selected multidrug resistant KB-V1 cells. KB-V1 MDR cells viability, CellTiter-Glo, 72 h. Potency, µM (doses to about 46.1 µM), hits mostly cytotoxic. actives 3.4% (n = 400,000). AID 1347076; further: on the % scale 0 is the no-effect control and ±100 the full control effect; nearly all actives have a fitted effect of over 60% in size
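Drug-selected KB-V1 cells, grown in DMEM lacking phenol red with 10% FBS, receive compound titrations; after three days at 37 degrees C, surviving cell ATP is quantified by CellTiter-Glo luminescence and responses normalized and curve-fitted.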
* marks the source's active call; other numbers are inactive results. Rows were chosen to be rich in hits. Some 8% of all compounds tested hit in one or more screens of this group. The call rests on the fitted dose curve; in most records, active means well fitted curve in the direction sought with a large enough effect; inconclusive means small, poorly fitted or top-dose-only effect, or another doubt; inactive means no such curve, though single readings can be large; an effect the other way counts as inactive or inconclusive. Potency means the concentration at half of the fitted maximal effect.

For O=C1/C(=C/c2ccc([N+](=O)[O-])cc2)C=C(c2ccccc2)N1c1ccccc1 the results were HT1080 IDH1KD tx -10%, KB-3-1 cytotox inactive, SW480 rerep 7%, HT1080NT lethal -3%, MCF10A rereplic 17% and KB-V1 cytotox inactive.
C=C1C(=O)O[C@H]2[C@H]1[C@@H](O)CC(=C)[C@@H]1CC(=O)[C@@H](C)[C@H]21 was read as HT1080 IDH1KD tx inconclusive, KB-3-1 cytotox inactive, SW480 rerep 4.6µM*, HT1080NT lethal inconclusive, MCF10A rereplic 12µM* and KB-V1 cytotox inactive.
Screening CC(C)C(=O)N1CCN(c2nc(-c3ccccc3)c3c(c2C#N)CCCC3)CC1 returned HT1080 IDH1KD tx inconclusive, KB-3-1 cytotox inactive, SW480 rerep inconclusive, HT1080NT lethal inconclusive, MCF10A rereplic 18µM* and KB-V1 cytotox inconclusive.
For Cc1nc(N2CCN(C(=O)c3ccco3)CC2)c(C#N)c2c1CCCC2 the results were HT1080 IDH1KD tx 12%, KB-3-1 cytotox inactive, SW480 rerep -4%, HT1080NT lethal 16%, MCF10A rereplic 7% and KB-V1 cytotox inactive.
`Cc1ccc(CNC(=O)c2c(-c3ccccc3Cl)noc2C)o1` gave KB-3-1 cytotox inactive and KB-V1 cytotox inactive.
For Cc1ccnc(NC(=O)C2CCCN(c3ncnc4c3nc3n4CCCCC3)C2)c1 (centres undefined) the results were HT1080 IDH1KD tx 22%, KB-3-1 cytotox inactive, SW480 rerep -5%, HT1080NT lethal -5%, MCF10A rereplic inconclusive and KB-V1 cytotox inactive.
For CN(C)CCOc1ccc(C(C)(C)c2ccccc2)cc1 the results were HT1080 IDH1KD tx 15%, KB-3-1 cytotox inactive, SW480 rerep 2%, HT1080NT lethal 17%, MCF10A rereplic 13% and KB-V1 cytotox inactive.
Cc1cc(C)c(S(=O)(=O)N2CCCCC2CCNC(=O)C(=O)NCCN2CCOCC2)c(C)c1 (centres undefined) was read as HT1080 IDH1KD tx 6%, KB-3-1 cytotox inactive, SW480 rerep -6%, HT1080NT lethal 4%, MCF10A rereplic 1% and KB-V1 cytotox 3.3µM*.
`COc1ccc(/C=C2\COc3ccccc3C2=O)cc1OC` gave HT1080 IDH1KD tx 18µM*, KB-3-1 cytotox inconclusive, SW480 rerep inconclusive, HT1080NT lethal 12µM*, MCF10A rereplic inconclusive and KB-V1 cytotox inactive.
Screening O=C1CSC(c2cn(-c3ccccc3)nc2-c2ccccc2)N1Cc1ccco1 (centres undefined) returned HT1080 IDH1KD tx inconclusive, KB-3-1 cytotox inconclusive, SW480 rerep -1%, HT1080NT lethal inconclusive, MCF10A rereplic 21µM* and KB-V1 cytotox inconclusive.
For Cc1cc2oc(C(=O)Nc3ccc(S(=O)(=O)Nc4ncccn4)cc3)cc(=O)c2cc1C the results were KB-3-1 cytotox inactive and KB-V1 cytotox inactive.
Screening COC(=O)c1cccc(Nc2c(-c3ccc(SC)cc3)nc3nc[nH]n23)c1 returned KB-3-1 cytotox inactive and KB-V1 cytotox inactive.
Screening CC1=Nc2cc(C(=O)NCCc3ccccc3)ccc2Sc2c(C)ccc(C)c21 returned KB-3-1 cytotox 0.65µM* and KB-V1 cytotox 0.41µM*.
`CCC(Cc1ccccc1)NC(=O)CN1C(=O)COc2ccc(S(=O)(=O)N3CCCCCC3)cc21` (centres undefined) gave KB-3-1 cytotox inactive and KB-V1 cytotox inactive.
For Nc1cc([N+](=O)[O-])ccc1OCc1ccccc1 the results were HT1080 IDH1KD tx -15%, KB-3-1 cytotox inactive, SW480 rerep -3%, HT1080NT lethal -3%, MCF10A rereplic 19% and KB-V1 cytotox inconclusive.
CCOc1ccc(-c2nc3c(C#N)c[nH]n3c2NC2CCCC2)cc1 was read as KB-3-1 cytotox inactive and KB-V1 cytotox inactive.
